Compounds without any hit were thinned out: in the full panel of roughly 79,000, 15% have a hit. Calls of active or inactive are those of the source. Rule as the data show it: active = growth inhibition above about 70%; inactive = the rest. Where a SMILES comes first, the peptide text is derived from it. [ ]: non-standard residue; d: D form. The star is where a group is joined. ξ: configuration not given here. ξF = NC(Cc1ccccc1)C(=O)O; Cbz = O=C(OCc1ccccc1)*
Experiments:
[1] = NCI Yeast Anticancer Drug Screen. Data for the rad50 strain (AID 155);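 also: 0% = growth of vehicle-only cultures of the same strain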; conditions: S. cerevisiae rad50 strain growth inhibition; at 50.0 µM; stronger effect = higher value
Method in brief: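 Genetically altered yeast (DNA repair pathway); compound treatment; growth inhibition vs vehicle ctrl.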

[2] = NCI Yeast Anticancer Drug Screen. Data for the mec2-1 strain (AID 157); conditions: S. cerevisiae mec2-1 strain, at 50.0 µM, stronger effect = higher value
Method in brief: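 Cells of the genetically defined mec2-1 yeast strain are incubated with test compound. Inhibition of growth is calculated against vehicle-treated controls.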

[3] = NCI Yeast Anticancer Drug Screen. Data for the sgs1 mgt1 strain (AID 161);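 also: 0% = growth of cultures given vehicle only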; conditions: S. cerevisiae sgs1 mgt1 strain, at 50.0 µM, stronger effect = higher value
Method in brief: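 Mutant yeast exposed to compound; growth scored against vehicle-only wells.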

[4] = NCI Yeast Anticancer Drug Screen. Data for the cln2 rad14 strain (AID 165);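 also: 0% = growth equal to vehicle treated cultures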; conditions: S. cerevisiae cln2 rad14 strain, at 50.0 µM, stronger effect = higher value
Method in brief: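 The screen exposed genetically defined yeast (cln2 rad14) to test compounds and scored growth inhibition relative to vehicle-treated controls.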

[5] = NCI Yeast Anticancer Drug Screen. Data for the bub3 strain (AID 167); conditions: S. cerevisiae bub3 mutant strain, at 50.0 µM, stronger effect = higher value
Method in brief: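 Yeast carrying a defined mutation is treated with each compound, and growth is compared with that of vehicle-exposed cells to give inhibition.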

[6] = NCI Yeast Anticancer Drug Screen. Data for the mlh1 rad18 strain (AID 175); conditions: S. cerevisiae mlh1 rad18 strain growth inhibition; at 50.0 µM; stronger effect = higher value
Method in brief: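 Compound-treated yeast growth, normalised to vehicle controls. Strain bears defined DNA repair mutations.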

Measured: growth inhibition

C/C(CC(=O)Nc1ccc([N+](=O)[O-])cc1)=N/N=C(N)N
inactive: [1] -4.25% | [2] -16% | [3] -8.6% | [4] 17.1% | [5] -10.8% | [6] 2.6%

CN1/C(=C/C=C/C=C/C=C2C(=O)c3ccccc3C2=O)C(C)(C)c2ccccc21
inactive: [1] -13.6% | [2] 10.5% | [3] 16.1% | [4] -39.5% | [5] -8.9% | [6] 26.8%

O=C(O)COc1ccc(F)c(F)c1F
inactive: [1] -16.1% | [2] 4.5% | [3] 21.1% | [4] -9.6% | [5] -2.75% | [6] -20.1%

CN(C)c1ccc(C=C(C(=O)O)C(=O)O)cc1
inactive: [1] -5.2% | [2] 15.3% | [3] -8.1% | [4] 19.4% | [5] 15.7% | [6] 15.5%

O=[N+]([O-])c1c(F)cc(F)cc1F
inactive: [1] -11% | [2] 5.75% | [3] -5.15% | [4] -19.9% | [5] 2.55% | [6] -6.65%

N=C(N)c1ccncc1
inactive: [1] -0.6% | [2] 5.75% | [3] 8.45% | [4] -32% | [5] 4.75% | [6] -1.95%

COC(=O)c1nc(N)nc(C(=O)OC)c1C(=O)c1ccc2ccccc2c1
inactive: [1] -4.75% | [2] -13% | [3] 10.8% | [4] -2.8% | [5] 3.9% | [6] 9.4%

CCn1nc(C(=O)O)c(=O)c2cc3c(cc21)OCO3
inactive: [1] 8.1% | [2] 7.2% | [3] -9.85% | [4] -15.7% | [5] -3.9% | [6] 7.4%

O=[N+]([O-])c1ccc(C2SCc3nc4ccccc4n32)cc1 (configuration not stated)
inactive: [1] 3.4% | [2] -14.2% | [3] 49.1% | [4] 15.2% | [5] 23.1% | [6] -2.65%

O=C1C2C(C(=O)N1c1ccccc1)C1(Br)c3ccccc3C2(Br)C2C(=O)N(c3ccccc3)C(=O)C21 (configuration not stated)
inactive: [1] -9.6% | [2] 6.3% | [3] -3.35% | [4] -13.4% | [5] -4.55% | [6] -2.55%

O=C(OCc1ccccc1CN1CCOCC1)c1ccccc1
inactive: [1] 2.55% | [2] 16.4% | [3] 9.5% | [4] -11.9% | [5] -15.8% | [6] 8.3%

[NH-]C(CC(N)=O)C(=O)O.[NH-]C(CC(N)=O)C(=O)O.[Zn+2] (configuration not stated)
inactive: [1] -3.15% | [2] -2.05% | [3] -3.9% | [4] -18.1% | [5] -2.75% | [6] 5.25%

Cc1ccc(-c2cc(=O)c3cc(C)c(C)c(C(=O)O)c3o2)cc1N
inactive: [1] -8.6% | [2] -3.55% | [3] 11.9% | [4] 6.1% | [5] 14.2% | [6] -7.4%

CNCCCCCNC
inactive: [1] -7% | [2] -10.6% | [3] -1.05% | [4] -5.45% | [5] -0.2% | [6] 19.2%

NNC(=S)N/N=C/c1ccco1
inactive: [1] -9.6% | [2] -9.7% | [3] -29.4% | [4] -19.2% | [5] -8.7% | [6] -14.2%

Cc1ccnc2[nH]c(-c3cccc(Cl)c3)cc(=O)c12
inactive: [1] -23.4% | [2] -18.6% | [3] -41% | [4] -33% | [5] -24.8% | [6] -58.5%

CCN(CC)CC(O)CN1CCCc2ccccc21 (configuration not stated)
inactive: [1] -9.4% | [2] 1.5% | [3] 0.6% | [4] -5.4% | [5] 7.85% | [6] -13.4%

Cc1nc(C)c(N2CCN(S(N)(=O)=O)CC2)c(=O)[nH]1
inactive: [1] -70.3% | [2] -26.9% | [3] -30.8% | [4] 6.6% | [5] 3.4% | [6] -21.8%

NC(=S)N/N=C(/CC(=O)c1ccc([N+](=O)[O-])cc1)C(=O)Nc1ncc([N+](=O)[O-])s1
inactive: [1] 51.9% | [2] 29% | [3] 30.1% | [4] 19.2% | [5] 53.2% | [6] 25.2%

Cc1c(Cl)ccc2c1NC(=O)C2(O)CC(=O)c1ccccc1 (configuration not stated)
inactive: [1] 10.1% | [2] -3.95% | [3] 35.9% | [4] 7.15% | [5] -18.8% | [6] 30.3%

COc1cc(C(OC(C)=O)OC(C)=O)c(Cl)cc1OC(C)=O
inactive: [1] 5.5% | [2] 5.15% | [3] 17.1% | [4] -2.1% | [5] -2.6% | [6] 11.8%

CC/C(Cl)=N\OC(=O)Nc1ccc(C#N)cc1
inactive: [1] -44.8% | [2] 4.9% | [3] -19.4% | [4] 13.8% | [5] 46.3% | [6] -10.4%

C1CCCC2(CCC1)OCCO2
inactive: [1] 0.7% | [2] 10.4% | [3] -4.05% | [4] -9.55% | [5] 17.1% | [6] 1.65%

CS(=O)(=O)Oc1c(Cl)cc(Cl)c2cccnc12
inactive: [1] 7.8% | [2] -1.1% | [3] -3.75% | [4] -13.7% | [5] 1.2% | [6] 11.2%

C/C(O)=C(/N=Nc1ccc(-c2nc3ccc(C)c(S(=O)(=O)O)c3s2)cc1)C(=O)Nc1ccccc1
inactive: [1] 12.7% | [2] -22.5% | [3] 21.2% | [4] 16% | [5] 19.9% | [6] 26.9%

CCCC1(C)COC(=O)OC1
inactive: [1] 6% | [2] 6.5% | [3] 17.5% | [4] 13.9% | [5] 7.1% | [6] 19.9%

CCOC(=O)CNC(=O)C(Cc1ccccc1)NC(=O)OCc1ccccc1 (configuration not stated) (Cbz-[ξF]-Gly-OEt)
inactive: [1] -16.2% | [2] -19.1% | [3] 4.55% | [4] -4.75% | [5] -3.6% | [6] -9%

O=C1CCCC(=S)N1
inactive: [1] 3.1% | [2] 4.2% | [3] 9.35% | [4] 16.8% | [5] 14.3% | [6] 6.1%

Fc1cccc(-c2nnc(-c3cccc4ccccc34)o2)c1
inactive: [1] -8.65% | [2] -1.8% | [3] -0.5% | [4] -49.8% | [5] 1.45% | [6] -5.1%

Cc1ccc(Cl)cc1NC(=O)Nc1cccc(C(F)(F)F)c1
inactive: [1] 3.3% | [2] 25.5% | [3] 14.2% | [4] -5.4% | [5] 37.1% | [6] 8.95%

CC(=O)[C@H]1CC[C@H]2[C@@H]3CCC4=CC(=O)CC[C@]4(C)[C@H]3C[C@H](OS(=O)(=O)c3ccc(C)cc3)[C@]12C
inactive: [1] 20.3% | [2] 18.1% | [3] 31.2% | [4] 38.7% | [5] 12.1% | [6] 15.4%

C#C[C@@H](CCCC)OC(=O)N[C@H](C)c1ccccc1
inactive: [1] 58.9% | [2] 49.6% | [3] 64.5% | [4] -11.6% | [5] 22.5% | [6] 16.1%

c1ccc(B2Nc3ccccc3O2)cc1
inactive: [1] 18.1% | [2] 7.05% | [3] 5.3% | [4] 18.4% | [5] 43% | [6] 39.5%

CC(=O)NC1C(OC2C(CO)OC(OCC3OC(n4ccc(N)nc4=O)C(O)C3O)C(NC(C)=O)C2O)OC(CO)C(O)C1O (configuration not stated)
inactive: [1] 31.9% | [2] 48.4% | [3] 2.1% | [4] -16.2% | [5] -3.45%
active: [6] 89.2%

O=C(Nc1ccccc1)C(c1ccccc1)N(Nc1ccccc1Cl)c1ccccc1Cl (configuration not stated)
inactive: [1] 28.8% | [2] 10.8% | [3] 17.1% | [4] 7.05% | [5] -5% | [6] 25%

CC(C)=CCCc1cc(-c2cc(CCC=C(C)C)nc(N)n2)nc(N)n1
inactive: [1] 3.5% | [2] -10.9% | [3] -3.2% | [4] -7.1% | [5] -22.9% | [6] 15.1%

CC1=CC2(C)Cc3cc(C)cc(C)c3S(=O)(=O)C2C(C(=O)O)=C1 (configuration not stated)
inactive: [1] -11% | [2] -30.4% | [3] -13.9% | [4] -13.5% | [5] -14.8% | [6] -15.2%
